Measurements from PubChem BioAssay (EPA / NIEHS).
Activity calls are given as the source filed them. Rule for the calls: active = hit-call score of the fitted dose curve at least 0.9, where 1 is the maximum; inactive = score below 0.9.

What follows are molecules tested on Interferon-inducible T-cell alpha chemoattractant (ITAC), CXCL11 (gene 6373) (assay: BSK_hDFCGF_ITAC: BioMAP Diversity Plus: hDFCGF Assay for Interferon-inducible T-cell alpha chemoattractant (ITAC) Biomarker Activity (AID 2284251)). Conditions: primary human foreskin fibroblasts.
Summary of the method: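 Primary human foreskin fibroblasts (hDFCGF system) treated for 24 h; I-TAC quantified by ELISA. Gain-direction fitting versus DMSO; parallel SRB staining of total protein flagged overt cytotoxicity.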
In the case of `c1ccc(OCCOc2ccccc2)cc1`, the outcome is reported as “inactive”.
`CC(=O)c1ccc(C)cc1` was tested, and the outcome was “inactive”.
`CCCO[Si](OCCC)(OCCC)OCCC` was tested, and the outcome was “inactive”.
In the case of `CC(C)CCCC(C)(C)O`, the outcome is reported as “inactive”.
`CC(C)(CO)CO` was tested, and the outcome was “inactive”.
For `CCn1cc(C(=O)O)c(=O)c2ccc(C)nc21`, the outcome was “inactive”.
For `CCCCN(CCO)CCO`, the outcome was “inactive”.

These molecules were tested on Interleukin-8 (IL8), CXCL8 (gene 3576) (assay: BSK_KF3CT_IL8: BioMAP Diversity Plus: KF3CT Assay for Interleukin-8 (IL8) Biomarker Activity (AID 2284254)). Conditions: primary human keratinocytes with fibroblasts.
Summary of the method: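 Chemicals were added to co-cultured human keratinocytes and foreskin fibroblasts, incubated 24 h, then IL-8 was quantified by ELISA. Cytotoxicity was tracked by sulforhodamine B total-protein staining in parallel cultures.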
With `c1ccc(OCCOc2ccccc2)cc1` the outcome was “inactive”.
`CC(=O)c1ccc(C)cc1` was tested, and the outcome was “inactive”.
In the case of `CCCO[Si](OCCC)(OCCC)OCCC`, the outcome is reported as “inactive”.
With `CC(C)CCCC(C)(C)O` the outcome was “inactive”.
With `CC(C)(CO)CO` the outcome was “inactive”.
In the case of `CCn1cc(C(=O)O)c(=O)c2ccc(C)nc21`, the outcome is reported as “inactive”.
In the case of `CCCCN(CCO)CCO`, the outcome is reported as “inactive”.

Each molecule was assayed on Plasminogen activator inhibitor-1 (PAI1), SERPINE1 (gene 5054) (assay: BSK_MyoF_PAI1: BioMAP Diversity Plus: MyoF Assay for Plasminogen activator inhibitor-1 (PAI1) Biomarker Activity (AID 2284256;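 for outcome: PAI-1 protein level measured by ELISA in fibroblast cultures; PAI-1 read 24 h after compound addition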)). Conditions: primary human lung fibroblasts.
Summary of the method: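 Primary human lung fibroblasts are dosed and incubated 24 h. PAI-1 is then measured by ELISA, while parallel cultures undergo SRB staining for overt cytotoxicity. Increases over DMSO define activity.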
For `CC(C)(C)c1cccc(O)c1`, the outcome was “inactive”.
In the case of `CCOC(=O)CCCCCCCCC(=O)OCC`, the outcome is reported as “inactive”.
In the case of `c1ccc(Sc2ccccc2)cc1`, the outcome is reported as “inactive”.
With `C=CC(=O)OCC(CO)(COC(=O)C=C)COC(=O)C=C` the AC50 was 2.88 µM (active).
For `OCCN1CCOCC1`, the outcome was “inactive”.
For `CC(=O)CCC=C(C)CCC=C(C)C`, the AC50 was 0.016 µM (active).
With `CCCCCCCCCCCCS` the AC50 was 20 µM (active).
In the case of `CCCCCCCCCC(=O)OCC`, the outcome is reported as “inactive”.
`CCC(=O)OCC=Cc1ccccc1` was tested, and the outcome was “inactive”.
With `CCOC(=O)C=Cc1ccccc1` the outcome was “inactive”.
`CC(=O)OCC=C(C)CCC=C(C)CCC=C(C)C` was tested, and the outcome was “inactive”.
With `NC(=O)c1c(Cl)cccc1Cl` the AC50 was 4.48 µM (active).
`Nc1ccc(N)c([N+](=O)[O-])c1` was tested, and the outcome was “inactive”.
`CC1=CC(C)C(C=O)C(C)C1` (configuration not stated) (tested in a mixture with another compound) was tested, and the outcome was “inactive”.

These molecules were tested on Interleukin-8 (IL8), CXCL8 (gene 3576) (assay: BSK_MyoF_IL8: BioMAP Diversity Plus: MyoF Assay for Interleukin-8 (IL8) Biomarker Activity (AID 2284261)). Conditions: primary human lung fibroblasts.
Summary of the method: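 IL-8 levels were measured by ELISA in human lung fibroblasts harvested 24 h after compound addition. Responses were analysed as gain of signal over the DMSO baseline.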
For `CC(C)(C)c1cccc(O)c1`, the outcome was “inactive”.
`CCOC(=O)CCCCCCCCC(=O)OCC` was tested, and the outcome was “inactive”.
`c1ccc(Sc2ccccc2)cc1` was tested, and the AC50 was 30.6 µM (active).
With `C=CC(=O)OCC(CO)(COC(=O)C=C)COC(=O)C=C` the AC50 was 4.24 µM (active).
For `OCCN1CCOCC1`, the outcome was “inactive”.
In the case of `CC(=O)CCC=C(C)CCC=C(C)C`, the outcome is reported as “inactive”.
For `CCCCCCCCCCCCS`, the outcome was “inactive”.
With `CCCCCCCCCC(=O)OCC` the outcome was “inactive”.
`CCC(=O)OCC=Cc1ccccc1` was tested, and the outcome was “inactive”.
For `CCOC(=O)C=Cc1ccccc1`, the outcome was “inactive”.
In the case of `CC(=O)OCC=C(C)CCC=C(C)CCC=C(C)C`, the outcome is reported as “inactive”.
For `NC(=O)c1c(Cl)cccc1Cl`, the outcome was “inactive”.
For `Nc1ccc(N)c([N+](=O)[O-])c1`, the outcome was “inactive”.
For `CC1=CC(C)C(C=O)C(C)C1` (configuration not stated) (tested in a mixture with another compound), the outcome was “inactive”.
